Assay results reported in PubChem BioAssay (NCI).
This is part of a sample that, as a whole, favours compounds with a hit. Of some 79,000 tested, about 15% had one in any assay. Calls of active or inactive are those of the source. Rule as the data show it: active = growth inhibition above about 70%; inactive = the rest.

Legend:
[1] = NCI Yeast Anticancer Drug Screen. Data for the sgs1 mgt1 strain (AID 161);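 also: 0% = growth of cultures given vehicle only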; conditions: S. cerevisiae sgs1 mgt1 strain, active compounds read high
Outline: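 Yeast cells carrying a defined DNA-repair defect were exposed to test compounds. Growth inhibition was measured relative to vehicle-treated controls.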

[2] = NCI Yeast Anticancer Drug Screen. Data for the CLN2oe strain (AID 163);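 also: 0% = growth of vehicle-only control cultures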; conditions: S. cerevisiae CLN2oe strain, active compounds read high
Outline: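 Compound-treated yeast; growth vs vehicle ctrl = % inhibition. Genetically altered strain (cell-cycle control).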

[3] = NCI Yeast Anticancer Drug Screen. Data for the cln2 rad14 strain (AID 165);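 also: 0% = growth equal to vehicle treated cultures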; conditions: S. cerevisiae cln2 rad14 strain, active compounds read high
Outline: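 Growth inhibition, relative to vehicle-treated controls, is the read-out. The test organism is a yeast strain with defined genetic alterations, cln2 rad14.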

[4] = NCI Yeast Anticancer Drug Screen. Data for the bub3 strain (AID 167); conditions: S. cerevisiae bub3 mutant strain, active compounds read high
Outline: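 Inhibition values come from growth of compound-treated mutant yeast normalised to vehicle-treated controls.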

[5] = NCI Yeast Anticancer Drug Screen. Data for the wt2 strain (AID 169);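 also: 0% = growth of vehicle-treated yeast cultures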; conditions: S. cerevisiae wt2 strain growth inhibition, active compounds read high
Outline: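 Compound exposure of yeast; growth compared with vehicle controls; inhibition reported.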

[6] = NCI Yeast Anticancer Drug Screen. Data for the mlh1 strain (AID 171);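 also: 0% = growth of vehicle-treated control cultures of the same strain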; conditions: S. cerevisiae mlh1 strain growth inhibition, active compounds read high
Outline: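 Compounds are applied to a genetically altered yeast strain, and its growth is compared with that of vehicle-treated cultures to give percent inhibition.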

[7] = NCI Yeast Anticancer Drug Screen. Data for the sgs1 strain (AID 173);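 also: 0% = growth of vehicle-only control cultures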; conditions: S. cerevisiae sgs1 mutant, active compounds read high
Outline: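 Compounds applied to genetically altered yeast; growth compared with vehicle-treated cultures to give % inhibition.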

[8] = NCI Yeast Anticancer Drug Screen. Data for the mlh1 rad18 strain (AID 175); conditions: S. cerevisiae mlh1 rad18 strain growth inhibition, active compounds read high
Outline: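 Cells of a genetically altered yeast strain, deficient in DNA damage repair, were treated with compound. Their growth was then compared with that of vehicle-treated cultures to give inhibition.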

[9] = NCI Yeast Anticancer Drug Screen. Data for the rad18 strain (AID 177); conditions: S. cerevisiae rad18 mutant growth inhibition, active compounds read high
Outline: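 Compounds are applied to a repair-deficient yeast strain, and growth is compared with that of vehicle-treated cultures to give percent inhibition.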

[10] = at 5.0 µM (retest, dose inferred, filed as 0.5)
[11] = at 50.0 µM (retest, dose inferred, filed as 5.0)

Measured: growth inhibition

C[C@H](CCC(=O)NN)[C@H]1CC[C@H]2[C@@H]3CC[C@@H]4C[C@H](O)CC[C@]4(C)[C@H]3CC[C@]12C
active: [4]; [11] 73% | [4]; at 50.0 µM 89.2% | [8]; at 50.0 µM 92.2%
inactive: [1]; [10] 3% | [1]; [11] 51% | [1]; at 50.0 µM 35.3% | [2]; at 1.2 µM -4% | [2]; at 3.7 µM 2% | [2]; at 11.0 µM 5% | [2]; at 33.0 µM 2% | [2]; at 100.0 µM 16% | [3]; [10] -4% | [3]; [11] 54% | [3]; at 50.0 µM 54.4% | [4]; at 1.2 µM -3% | [4]; at 3.7 µM 1% | [4]; [10] -18% | [4]; at 11.0 µM 8% | [4]; at 33.0 µM 1% | [4]; at 100.0 µM -3% | [5]; at 1.2 µM -2% | [5]; at 3.7 µM -2% | [5]; at 11.0 µM -2% | [5]; at 33.0 µM -1% | [5]; at 100.0 µM 2% | [6]; at 1.2 µM 3% | [6]; at 3.7 µM 2% | [6]; at 11.0 µM 2% | [6]; at 33.0 µM -14% | [6]; at 100.0 µM 4% | [7]; at 1.2 µM 2% | [7]; at 3.7 µM 3% | [7]; at 11.0 µM 4% | [7]; at 33.0 µM 4% | [7]; at 100.0 µM 6% | [8]; [10] 21% | [8]; [11] 44% | [9]; at 1.2 µM -5% | [9]; at 3.7 µM -4% | [9]; at 11.0 µM 5% | [9]; at 33.0 µM 0% | [9]; at 100.0 µM 3%
